Reference: the supplement of paper PMC13380429

System: Vero E6 infected with SARS-CoV-2
Assay: inhibition of SARS-CoV-2 cytopathic effect; higher = more antiviral protection, active = above 15
Conditions: 48 h

Measured: inhibition of SARS-CoV-2 cytopathic effect

NCCCC(O)(P(=O)(O)O)P(=O)(O)O [alendronate]
inactive: 1 nM -2.08% | 8.33 nM -1.44% | 100 nM 0.15% | 833.33 nM -0.56% | 10000 nM -0.44%

C[C@H](NC(=O)/C(C#N)=C/c1cccc(Br)n1)c1ccccc1
inactive: 1 nM -2.07% | 8.33 nM -1.75% | 100 nM -2.65% | 833.33 nM 5.36% | 10000 nM -4.77%

Nc1nc(=O)c(Br)c(-c2ccccc2)[nH]1 [bropirimine]
inactive: 1 nM -2.33% | 8.33 nM 1.04% | 100 nM 1.75% | 833.33 nM -0.1% | 10000 nM -0.45%

COc1ccc(NS(=O)(=O)c2sc3ccc(Cl)cc3c2C)cc1N1CCNCC1
inactive: 1 nM 0.93% | 8.33 nM 3.35% | 100 nM 0.86% | 833.33 nM 3.23% | 10000 nM -3.32%

CCN(CC)CCOC(=O)C1(c2ccccc2)CCCC1 [caramiphen]
inactive: 1 nM -4.57% | 8.33 nM -4.75% | 100 nM -1.97% | 833.33 nM -0.96% | 10000 nM -3.45%

Cc1nc(N)sc1-c1ccnc(Nc2ccc(N3CCOCC3)cc2)n1
inactive: 1 nM 0.34% | 8.33 nM 0.72% | 100 nM 0.35% | 833.33 nM 2.13% | 10000 nM 2.1%

CCO[C@@H]1OC(=O)C[C@@H]1NC(=O)[C@@H]1CCCN1C(=O)[C@@H](NC(=O)c1ccc(N)c(Cl)c1)C(C)(C)C
inactive: 1 nM -2.56% | 8.33 nM -1.09% | 100 nM 0.58% | 833.33 nM 0.04% | 10000 nM -2.79%

Cc1nc2ccc(-n3ncc(C(=O)c4cc5ccccc5[nH]4)c3N)cc2[nH]1
inactive: 1 nM -2.45% | 8.33 nM -1.11% | 100 nM 0.12% | 833.33 nM 2.07% | 10000 nM -0.86%

CC1(C)CCC2=C(O1)c1ccccc1C(=O)C2=O [beta-lapachone]
inactive: 1 nM -0.31% | 8.33 nM 0.37% | 100 nM -2.74% | 833.33 nM -1.46% | 10000 nM 10.9%

C=Cc1cc(O)cc2nc(-c3ccc(O)c(F)c3)oc12 [prinaberel]
inactive: 1 nM 0.2% | 8.33 nM 0.74% | 100 nM 1.61% | 833.33 nM 0.55% | 10000 nM 0.56%

Cc1c(CN(C)C(=O)/C=C/c2cnc3c(c2)CCC(=O)N3)oc2ccccc12
inactive: 1 nM 0.18% | 8.33 nM -1.15% | 100 nM 1.59% | 833.33 nM 0.21% | 10000 nM -1.4%

O=C([O-])c1ccccn1.O=C([O-])c1ccccn1.O=C([O-])c1ccccn1.[Cr+3] [chromium-picolinate]
inactive: 1 nM 0.6% | 8.33 nM 3.76% | 100 nM 1.3% | 833.33 nM -3.86% | 10000 nM 0.6%

COCCOc1cnc2ccn([C@H](C)c3nnc4c(F)cc(-c5cnn(C)c5)cn34)c(=O)c2c1
inactive: 1 nM -0.43% | 8.33 nM -1.31% | 100 nM 0.19% | 833.33 nM -0.75% | 10000 nM -0.37%

On1ncc(C2CCNCC2)c1-c1cccc(-c2ccccc2)c1
inactive: 1 nM 0.6% | 8.33 nM 1.61% | 100 nM 1.14% | 833.33 nM 0.48% | 10000 nM -2.39%

Cc1ccc(NC2=CC(=O)c3sc(C)nc3C2=O)cc1 [ryuvidine]
inactive: 1 nM 1.42% | 8.33 nM 4.18% | 100 nM 4.56% | 833.33 nM 6.56% | 10000 nM -20.4%

N#Cc1ccc(C2CCCc3cncn32)cc1 (stereo not given) [fadrozole]
inactive: 1 nM 1.9% | 8.33 nM 0.56% | 100 nM -1.22% | 833.33 nM -4.4% | 10000 nM -0.19%

O=P(O)(O)C(O)(Cc1cccnc1)P(=O)(O)O [risedronate]
inactive: 1 nM -0.54% | 8.33 nM -1.25% | 100 nM -0.67% | 833.33 nM 3.13% | 10000 nM 1.96%

C[C@H](Oc1ccc(S(C)(=O)=O)cc1C(=O)N1CCN(c2ncc(C(F)(F)F)cc2F)CC1)C(F)(F)F [bitopertin]
inactive: 1 nM 1.07% | 8.33 nM 0.78% | 100 nM 1.93% | 833.33 nM 0.34% | 10000 nM -3.97%

Cc1cc(C)cc(NC(=O)Cc2ccc(OC(C)(C)C(=O)O)cc2)c1 [efaproxiral]
inactive: 1 nM -0.22% | 8.33 nM -2.52% | 100 nM 1.44% | 833.33 nM 1.37% | 10000 nM -1.51%
